Data taken from PubChem BioAssay (NCATS).
Results filed as inconclusive are left out. The source made the active and inactive calls. The call rests on the fitted dose curve; in most records, active means well fitted curve in the direction sought with a large enough effect; inconclusive means small, poorly fitted or top-dose-only effect, or another doubt; inactive means no such curve, though single readings can be large; an effect the other way counts as inactive or inconclusive.

Assays:
[1] = qHTS of pediatric cancer cell lines to identify multiple opportunities for drug repurposing: Primary screen for DAOY cells (AID 1347090); further: series mostly up to about 46 µM; nearly all actives have a fitted effect of over 55% in size
How it was run: (§1)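 Eight- or eleven-point concentration series, 48 h treatment at 37 degrees C in growth media; readout CellTiter-Glo luminescence. Potency and efficacy were taken from the concentration-response curves.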

[2] = qHTS of pediatric cancer cell lines to identify multiple opportunities for drug repurposing: Primary screen for SJ-GBM2 cells (AID 1347091)
How it was run: as §1

[3] = qHTS of pediatric cancer cell lines to identify multiple opportunities for drug repurposing: Primary screen for A673 cells (AID 1347092); further: nearly all actives have a fitted effect of over 45% in size
How it was run: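 A673 cells (500-1,000 cells/well in growth media) were pre-incubated 5 h at 37 degrees C, then exposed to compounds for 48 h. Viability was read as CellTiter-Glo luminescence; concentration-response curves came directly from the primary screen.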

[4] = qHTS of pediatric cancer cell lines to identify multiple opportunities for drug repurposing: Primary screen for SK-N-MC cells (AID 1347093); further: series mostly up to about 46 µM
How it was run: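 Metabolically active cells were quantified by ATP-dependent luminescence (CellTiter-Glo, 15 min at room temperature) following 48 h treatment. Cells had been plated at 500-1,000 per well and settled for 5 h beforehand.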

[5] = qHTS of pediatric cancer cell lines to identify multiple opportunities for drug repurposing: Primary screen for BT-37 cells (AID 1347094); further: series mostly up to about 57 µM
How it was run: (§2)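 Plated cells (500-1,000 per well, growth media) were allowed to settle for 5 hours, treated with compound dilutions for 48 hours, then lysed with CellTiter-Glo for 15 min at room temperature before luminescence reading.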

[6] = qHTS of pediatric cancer cell lines to identify multiple opportunities for drug repurposing: Primary screen for NB-EBc1 cells (AID 1347095)
How it was run: as §2

[7] = qHTS of pediatric cancer cell lines to identify multiple opportunities for drug repurposing: Primary screen for U-2 OS cells (AID 1347096); further: nearly all actives have a fitted effect of over 50% in size
How it was run: (§3)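 Cells (500-1,000/well) in growth media were settled 5 h at 37 degrees C, then given compounds for 48 h. Viability was read as CellTiter-Glo luminescence. Primary runs used MIPE at 11 points (0.78 nM-46 µM) and NPC at 8 points (0.59 nM-46 µM); follow-ups used 11 points.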

[8] = qHTS of pediatric cancer cell lines to identify multiple opportunities for drug repurposing: Primary screen for Saos-2 cells (AID 1347097); further: nearly all actives have a fitted effect of over 40% in size
How it was run: as §2

[9] = qHTS of pediatric cancer cell lines to identify multiple opportunities for drug repurposing: Primary screen for SK-N-SH cells (AID 1347098);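 further: DMSO served as neutral control and bortezomib at 2.3 µM as positive control; nearly all actives have a fitted effect of over 65% in size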
How it was run: (§4)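 Cells (500-1,000/well) rested 5 h, then received compounds for 48 h; metabolically active cells were measured by CellTiter-Glo luminescence. Final concentrations spanned up to 46 µM (MIPE, 11-point) or 0.59 nM-46 µM (NPC, 8-point) in primary screens, 11-point in follow-ups.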

[10] = qHTS of pediatric cancer cell lines to identify multiple opportunities for drug repurposing: Primary screen for NB1643 cells (AID 1347099); further: nearly all actives have a fitted effect of over 50% in size
How it was run: as §2

[11] = qHTS of pediatric cancer cell lines to identify multiple opportunities for drug repurposing: Primary screen for LAN-5 cells (AID 1347100)
How it was run: as §3

[12] = qHTS of pediatric cancer cell lines to identify multiple opportunities for drug repurposing: Primary screen for BT-12 cells (AID 1347101); further: nearly all actives have a fitted effect of over 25% in size
How it was run: as §4

[13] = qHTS of pediatric cancer cell lines to identify multiple opportunities for drug repurposing: Primary screen for Rh18 cells (AID 1347102); further: nearly all actives have a fitted effect of over 65% in size
How it was run: as §3

[14] = qHTS of pediatric cancer cell lines to identify multiple opportunities for drug repurposing: Primary screen for OHS-50 cells (AID 1347103); further: nearly all actives have a fitted effect of over 40% in size
How it was run: as §4

[15] = qHTS of pediatric cancer cell lines to identify multiple opportunities for drug repurposing: Primary screen for RD cells (AID 1347104); further: nearly all actives have a fitted effect of over 55% in size
How it was run: as §2

[16] = qHTS of pediatric cancer cell lines to identify multiple opportunities for drug repurposing: Primary screen for MG 63 (6-TG R) cells (AID 1347105); further: nearly all actives have a fitted effect of over 50% in size
How it was run: as §2

[17] = qHTS of pediatric cancer cell lines to identify multiple opportunities for drug repurposing: Primary screen for control Hh wild type fibroblast cells (AID 1347106);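 further: series mostly up to about 46 µM; a drop in luminescence marks cytotoxicity and a rise apparent proliferation; nearly all actives have a fitted effect of over 55% in size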
How it was run: as §3

[18] = qHTS of pediatric cancer cell lines to identify multiple opportunities for drug repurposing: Primary screen for Rh30 cells (AID 1347107); further: series mostly up to about 46 µM; nearly all actives have a fitted effect of over 75% in size
How it was run: as §3

[19] = qHTS of pediatric cancer cell lines to identify multiple opportunities for drug repurposing: Primary screen for Rh41 cells (AID 1347108);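 further: series mostly up to about 46 µM; luminescence drop marks cytotoxic hits; nearly all actives have a fitted effect of over 70% in size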
How it was run: as §2

Measured: Potency

O=C(NN1CCCC1)NS(=O)(=O)c1ccc(Cl)cc1
inactive: all assays above

O=C(O)Cc1ccccc1Oc1ccc(Cl)cc1Cl
inactive: all assays above

O=C1CC(c2ccc(Cl)cc2)CC(=O)N1
not listed: [19]
inactive: all other assays above

CC(=O)c1cc2ccccc2s1
inactive: all assays above

COc1cc(C(=O)NC2CCCNC2)cc(OC)c1OC (configuration not stated)
inactive: all assays above

O=C(O)c1ccc(OCCN2CCCCC2)cc1
inactive: all assays above

CO/N=C(\C(=O)O)c1csc(NC(=O)CCl)n1
inactive: all assays above

N#CC1(c2ccc(F)cc2)CCC(=O)CC1
inactive: all assays above

CCCCCN(CCCOC)C(=O)C(CCC(=O)O)NC(=O)c1ccc(Cl)c(Cl)c1 (configuration not stated)
inactive: all assays above

CCN1C(=O)c2ccccc2C1Nc1ccc(OCCN2CCCCC2)cc1 (configuration not stated)
inactive: all assays above

O=C(O)CNC(=O)CNC(=O)CNC(=O)CSC(=O)c1ccccc1
inactive: all assays above

CCc1cc(S(=O)(=O)O)c2cc(C(C)C)cccc1-2
not listed: [17]
inactive: all other assays above

Cn1cc(S(C)=O)c(=O)c2ccc(F)cc21 (configuration not stated)
not listed: [16]
inactive: all other assays above

C#CC(C)(CC)OC(=O)c1ccccc1C(=O)O (configuration not stated)
not listed: [14]
inactive: all other assays above
